Results reported in PubChem BioAssay AID1159580 (chemical genetic matrix, 2015).
“And” between values parts separate entries of the source, which are not always exact repeats. Equal values may be shown once. In all, about 5,500 compounds went through this assay and about 2,000 (36%) were called active. Another 18% or so got no clear call; they are omitted. No stated cut-off is given here; in the data, active means normalized growth mostly below about 0.91 (no sharp cut-off); inconclusive means no clear call, values can overlap the other calls; inactive means mostly above about 0.92. Some of the results follow.

Test: chemical genetic growth profiling, strain panel (AID 1159580);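 further: tested at 20 µM; growth read once vehicle control cultures reached saturation at 30 °C; 1 = growth at the plate median or of vehicle wells; lower values mean less growth of the strain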
Conditions: S. cerevisiae deletion strains, growth OD

Measured: normalized growth

O=C1C=CC(=O)c2c(O)cccc21
active: locus YBR231C, strain swc5, active compounds read low 0.876 | locus YDR137W, strain rgp1, active compounds read low 0.708 | locus YDR159W, strain sac3, active compounds read low 0.838 | locus YDR334W, strain swr1, active compounds read low 0.879 | locus YDR392W, strain spt3, active compounds read low 0.596 | locus YER111C, strain swi4, active compounds read low 1.13 [resistant] | locus YER155C, strain BEM2 (second series), active compounds read low 0.766 | locus YGL240W, strain doc1, active compounds read low 0.817
inactive: locus YAL021C, strain ccr4, active compounds read low 1.01 | locus YAL026C, strain drs2, active compounds read low 0.951 | locus YAL030W, strain snc1, active compounds read low 0.965 | locus YBL061C, strain skt5, active compounds read low 0.976 | locus YBR009C, strain hhf1, active compounds read low 0.966 | locus YBR021W, strain FUR4, active compounds read low 1.09 | locus YBR023C, strain chs3, active compounds read low 0.973 | locus YBR171W, strain sec66, active compounds read low 1 | locus YBR229C, strain ROT2, active compounds read low 0.955 | locus YBR279W, strain paf1, active compounds read low 0.974 | locus YCL011C, strain gbp2, active compounds read low 0.978 | locus YCL016C, strain dcc1, active compounds read low 0.975 | locus YCL029C, strain bik1, active compounds read low 0.983 | locus YCL069W, strain vba3, active compounds read low 0.971 | locus YCR088W, strain abp1, active compounds read low 0.981 | locus YDL005C, strain med2, active compounds read low 1 | locus YDL035C, strain GPR1, active compounds read low 0.993 | locus YDL040C, strain nat1, active compounds read low 1 | locus YDL074C, strain BRE1, active compounds read low 1.02 | locus YDL101C, strain DUN1, active compounds read low 0.966 | locus YDL134C, strain PPH21, active compounds read low 0.967 | locus YDL185W, strain tfp1, active compounds read low 0.961 | locus YDL192W, strain arf1, active compounds read low 0.972 | locus YDR001C, strain nth1, active compounds read low 0.991 | locus YDR069C, strain doa4, active compounds read low 0.956 | locus YDR101C, strain arx1, active compounds read low 1.03 | locus YDR162C, strain NBP2, active compounds read low 0.912 | locus YDR195W, strain ref2 1.03 | locus YDR297W, strain sur2, active compounds read low 1.01 | locus YDR318W, strain mcm21, active compounds read low 0.962 | locus YDR335W, strain msn5, active compounds read low 0.975 | locus YDR388W, active compounds read low 0.99 | locus YDR502C, strain sam2, active compounds read low 1.01 | locus YEL003W, strain gim4, active compounds read low 0.969 | locus YEL037C, strain rad23, active compounds read low 0.973 | locus YEL061C, strain CIN8 (second series), active compounds read low 0.983 | locus YEL061C, strain CIN8, active compounds read low 0.982 | locus YER015W, strain faa2, active compounds read low 0.956 | locus YER016W, strain bim1, active compounds read low 1.02 | locus YER110C, active compounds read low 0.972 | locus YER155C, strain BEM2, active compounds read low 1 | locus YER167W, strain BCK2, active compounds read low 0.984 | locus YFR010W, strain ubp6, active compounds read low 0.907 | locus YGL078C, strain dbp3, active compounds read low 1.04 | locus YGL086W, strain mad1, active compounds read low 1.02 | locus YGL167C, strain pmr1, active compounds read low 0.961 | locus YGL173C, strain kem1, active compounds read low 0.938 | locus YGL227W, strain vid30, active compounds read low 1.04 | locus YGL248W, strain PDE1, active compounds read low 0.955 | locus YGL253W, strain hxk2, active compounds read low 0.979 | locus YGR078C, strain PAC10, active compounds read low 0.958 | locus YGR135W, strain pre9, active compounds read low 0.966 | locus YGR229C, strain SMI1, active compounds read low 0.97 | locus YGR252W, strain gcn5, active compounds read low 1.03 | locus YHR013C, strain ard1, active compounds read low 0.894 | locus YHR027C, strain rpn1, active compounds read low 0.954 | locus YHR030C, strain SLT2, active compounds read low 0.993 and 0.875 | locus YHR079C, strain IRE1 (second series), active compounds read low 0.997 | locus YHR079C, strain IRE1, active compounds read low 0.972 | locus YHR094C, strain hxt1, active compounds read low 1 | locus YHR129C, strain ARP1, active compounds read low 0.991 | locus YHR142W, strain chs7, active compounds read low 0.992 | locus YHR200W, strain rpn10, active compounds read low 0.963 | locus YIL066C, strain RNR3, active compounds read low 0.965 | locus YIL073C, strain SPO22, active compounds read low 0.933 | locus YIL125W, strain kgd1, active compounds read low 0.997 | locus YIR030C, strain dcg1, active compounds read low 1 | locus YJL092W, strain hpr5, active compounds read low 0.987 | locus YJL095W, strain BCK1 (second series), active compounds read low 0.946 | locus YJL095W, strain BCK1, active compounds read low 0.903 and 0.941 | locus YJL115W, strain asf1, active compounds read low 0.969 | locus YJL129C, strain trk1, active compounds read low 1.02 | locus YJL134W, strain LCB3, active compounds read low 0.984 | locus YJL154C, strain vps35, active compounds read low 0.974 | locus YJL164C, strain tpk1, active compounds read low 0.953 | locus YJL166W, strain qcr8, active compounds read low 0.935 | locus YJL168C, strain set2, active compounds read low 0.988 | locus YJL187C, strain SWE1 (second series), active compounds read low 0.964 | locus YJL187C, strain SWE1, active compounds read low 0.987
